Results on eight compounds are retold here after PubChem BioAssay AID1417 (Emory University Molecular Libraries Screening Center, 2008).

The whole screen tested about 1,100 compounds, of which about 880 (80%) were called active. No rule for the calls is given here. The set was probably picked from earlier hits. This is one part of the list. Results with a measured potency or affinity are listed apart.

The assay deals with Induced myeloid leukemia cell differentiation protein Mcl-1 (Homo sapiens) (UniProt Q07820). Nature of the assay: Mcl-1 Noxa peptide disruption concentration-response – biochemical, TR-FRET, dose response (AID 1417).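 Also: 100% = protein plus peptide without compound and 0% = peptide alone.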 The following applies: Mcl-1/Noxa peptide interaction, cell-free TR-FRET (terbium/rhodamine), 2 h; at 54 µM (top of the series). A general note: In TR-FRET formats the signal depends on donor and acceptor labels being close together.
Sequence of Induced myeloid leukemia cell differentiation protein Mcl-1 (Homo sapiens) (Q07820 whole entry, looked up): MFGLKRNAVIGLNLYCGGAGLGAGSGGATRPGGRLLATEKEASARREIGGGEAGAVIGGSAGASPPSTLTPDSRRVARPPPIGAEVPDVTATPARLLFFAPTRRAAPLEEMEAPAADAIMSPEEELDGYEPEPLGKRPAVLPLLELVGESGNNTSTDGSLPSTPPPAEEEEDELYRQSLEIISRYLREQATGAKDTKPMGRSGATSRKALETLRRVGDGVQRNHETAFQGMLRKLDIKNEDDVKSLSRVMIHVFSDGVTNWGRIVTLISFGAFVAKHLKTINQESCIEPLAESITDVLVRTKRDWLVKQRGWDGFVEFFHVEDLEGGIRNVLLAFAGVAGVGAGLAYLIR
For `CC1CCCCC1NC(=O)c1ccc2c(c1)[nH]c(=O)n2C1CCCC1` (stereo not drawn), the percent of control (lower = inhibition) is 86.3% (inactive).
Consider `COc1ccccc1C1NC=C([N+](=O)[O-])C=C1[N+](=O)[O-]` (stereo not drawn), for which the percent of control (lower = inhibition) is 111% (inactive).
For the compound `CN(C)c1ccc(NC(=O)Nc2cccc(Cl)c2)cc1`, the percent of control (lower = inhibition) was 49.6% (active).
As for `c1ccc(Nc2cccc(Nc3ccccc3)c2)cc1`, the percent of control (lower = inhibition) was 60.5% (inactive).
For `CN(C)c1ccc(NC(=O)/C=C/c2c(Cl)cccc2Cl)cc1`, the percent of control (lower = inhibition) is 80.1% (inactive).
In the case of `Cn1c(=O)c2c(nc(NCc3ccco3)n2CC(O)COc2ccccc2)n(C)c1=O` (stereo not drawn), the percent of control (lower = inhibition) was 81.3% (inactive).
Turning to `CCN1C(=O)/C(=C2/Sc3ccc(OC)cc3N2C)SC1=Nc1cccc(O)c1`, the percent of control (lower = inhibition) is 54.8% (inactive).
Under `N=C1/C(=C\c2ccc(-c3ccc(C(=O)O)cc3)o2)C(=O)N=C2SC=C(c3ccccc3)N12` stands -1.95% (active).
